Here are results for seven compounds from PubChem BioAssay (Tox21).

The nature of assay [1]: qHTS assay for small molecules that induce genotoxicity in human embryonic kidney cells expressing luciferase-tagged ATAD5 (AID 651632). Note: nearly all actives have a fitted effect of over 15% in size. The essentials: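 Quantitative HTS in HEK293T expressing luciferase-tagged ATAD5, whose levels rise upon DNA damage. Exposure ran 16 hr at 37C and 5% CO2, with luminescence read 30 min after Amplite addition at room temperature.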
(In general: Quantitative high-throughput screening tests each substance at several concentrations.)

Assay [2] is described as follows: qHTS assay for small molecule agonists of the p53 signaling pathway - cell viability (AID 651633; calls by dose curve;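 note: p53RE-bla HCT reporter cells with a stable beta-lactamase p53 reporter; series mostly up to about 83 µM; nearly all actives have a fitted effect of over 30% in size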). The method in brief: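 p53RE-bla cells were treated with compound for 16 hours at 37 C. Cytotoxicity was then measured as CellTiter-Glo luminescence after 30 min at room temperature.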
Assay [3] in a line: qHTS assay for small molecules that induce genotoxicity in human embryonic kidney cells expressing luciferase-tagged ATAD5 - cell viability (AID 651634; calls by dose curve; note: nearly all actives have a fitted effect of over 25% in size). The essentials:
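After 15.5 hr incubation with compound at 37C, 5% CO2, HEK293T ATAD5-luciferase cells received CellTiter-Fluor reagent; fluorescence intensity was quantified following 30 min at 37C.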

A short description of assay [4]: qHTS assay for small molecule disruptors of the mitochondrial membrane potential - cell viability (AID 720634; calls by dose curve;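 note: human HepG2 liver cancer cells; series mostly up to about 83 µM; nearly all actives have a fitted effect of over 20% in size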). The essentials:
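ATP-based luminescent viability readout (CellTiter-Glo, 30 min, room temperature) in HepG2 cells multiplexed with the m-MPI membrane potential dye; compound exposure lasted 1 hr at 37 C.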

Assay [5] is described as follows: qHTS assay to test for compound auto fluorescence at 590 nm (red) in HepG2 cells (AID 720674). The essentials: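 HepG2 cells, 2,000 per well in MEM with 10% FBS, attached overnight at 37 C, then got 23 nL compound or DMSO. After 1 hr at 37 C, 5% CO2, red fluorescence was read at 540/590 nm against Rose Bengal sodium as reference.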
Assay [6] in a line: qHTS assay to test for compound auto fluorescence at 535 nm (green) in HepG2 cells (AID 720675).
Assay [7] in a line: qHTS assay to test for compound auto fluorescence at 460 nm (blue) in HEK293 cells (AID 720678). The essentials: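 Cells were seeded and left to adhere for 4-5 hr at 37C. Compounds were then pin-transferred. After an overnight incubation at 37C under 5% CO2, intrinsic fluorescence at 405/460 nm was measured and referenced to triamterene.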
Assay [8] is described as follows: qHTS assay to test for compound auto fluorescence at 590 nm (red) in HEK293 cells (AID 720679). The method in brief: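 Each well held 2,000 HEK293 cells in medium containing 10% dialyzed FBS. Following 4-5 hr attachment at 37C, 23 nL test compound or DMSO was added; plates sat overnight, and red fluorescence (540/590nm) was recorded.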
Assay [9] can be described thus: qHTS assay to test for compound auto fluorescence at 535 nm (green) in HEK293 cells (AID 720680).
Assay [10] in a line: qHTS assay to test for compound auto fluorescence at 460 nm (blue) in HEK293 cell free culture (AID 720681). The method in brief: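 Compounds were added to cell-free DMEM with 10% FBS and fluorescence read directly. The blue channel used 405 nm excitation and 460 nm emission, with triamterene as the reference fluorophore.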
A short description of assay [11]: qHTS assay to test for compound auto fluorescence at 535 nm (green) in HEK293 cell free culture (AID 720682). The essentials:
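DMEM + 10% FBS, cell-free; cpd or DMSO pinned in; Ex485/Em535 read; output as fluorescein-equivalent signal.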

The nature of assay [12]: qHTS assay to test for compound auto fluorescence at 590 nm (red) in HEK293 cell free culture (AID 720683). The essentials:
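Cell-free wells of DMEM with 10% FBS received compound, and intrinsic fluorescence was read at excitation/emission 540/590 nm. Values expressed as equivalence to Rose Bengal sodium.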

Assay [13] can be described thus: qHTS assay to test for compound auto fluorescence at 590 nm (red) in HepG2 cell free culture (AID 720684). The method in brief:
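Auto fluorescence equivalency versus Rose Bengal sodium, red channel Ex/Em 540/590 nm; compounds in cell-free MEM/10% FBS; DMSO vehicle control.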

The nature of assay [14]: qHTS assay to test for compound auto fluorescence at 460 nm (blue) in HepG2 cell free culture (AID 720685). The method in brief: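 Cell-free plates of MEM plus 10% FBS received 23 nL compound or DMSO vehicle; blue-channel (405/460 nm) intensity scored against triamterene as reference fluorophore.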
A short description of assay [15]: qHTS assay to test for compound auto fluorescence at 535 nm (green) in HepG2 cell free culture (AID 720686).
A short description of assay [16]: qHTS assay to test for compound auto fluorescence at 460 nm (blue) in HepG2 cells (AID 720687). The method in brief:
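HepG2 cells in MEM with 10% FBS, attached overnight at 37 C, were exposed to compound or DMSO for 1 hr at 37 C, 5% CO2. Blue fluorescence was read at 405/460 nm, with triamterene as reference fluorophore.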

The target in assay [17] is Glucocorticoid receptor (Homo sapiens) (UniProt P04150). Nature of the assay: qHTS assay to identify small molecule agonists of the glucocorticoid receptor (GR) signaling pathway (AID 720691; active = well fitted activation curve with a large enough effect in the signal ratio in the repeat runs, not every such curve was filed as active; the % refers to the signal ratio). The method in brief:
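Cells: GR-bla HeLa, endogenous GR with stably integrated GRE-beta-lactamase reporter. Treatment 18 h, 37 C, compounds delivered in DMSO. Detection via LiveBLAzer B/G FRET substrate, 2 h RT, fluorescence intensity.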

Assay [18] has the same target. Nature of the assay: qHTS assay to identify small molecule antagonists of the glucocorticoid receptor (GR) signaling pathway (AID 720692; active = well fitted inhibition curve with a large enough effect in the signal ratio in the repeat runs, not every such curve was filed as active; the % refers to the signal ratio). The essentials:
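Quantitative HTS in antagonist format: HeLa cells expressing endogenous GR and a stably integrated GRE-bla reporter, stimulated with 5 nM dexamethasone (final) alongside test compounds for 18 h.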

Assay [19] is described as follows: qHTS assay for small molecule disruptors of the mitochondrial membrane potential (AID 720635). Note: potency is the fitted concentration of half-maximal effect. The essentials: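 HepG2 cells exposed to compound 1 hr at 37C, then Mito-MPS dye 30 min. Ratio read of aggregate (540/590 nm) versus monomer (490/535 nm) fluorescence.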

Results filed as inconclusive are left out. Active and inactive are the calls of the source. Unless noted, calls come from the whole dose curve; as a rule, active = well fitted curve in the direction sought with a large enough effect in the repeat runs; inconclusive = weak or mixed curves; inactive = no such curve, though single readings can be large; an effect the other way counts as inactive or inconclusive.

Sequence of Glucocorticoid receptor (Homo sapiens) (P04150 whole entry, looked up): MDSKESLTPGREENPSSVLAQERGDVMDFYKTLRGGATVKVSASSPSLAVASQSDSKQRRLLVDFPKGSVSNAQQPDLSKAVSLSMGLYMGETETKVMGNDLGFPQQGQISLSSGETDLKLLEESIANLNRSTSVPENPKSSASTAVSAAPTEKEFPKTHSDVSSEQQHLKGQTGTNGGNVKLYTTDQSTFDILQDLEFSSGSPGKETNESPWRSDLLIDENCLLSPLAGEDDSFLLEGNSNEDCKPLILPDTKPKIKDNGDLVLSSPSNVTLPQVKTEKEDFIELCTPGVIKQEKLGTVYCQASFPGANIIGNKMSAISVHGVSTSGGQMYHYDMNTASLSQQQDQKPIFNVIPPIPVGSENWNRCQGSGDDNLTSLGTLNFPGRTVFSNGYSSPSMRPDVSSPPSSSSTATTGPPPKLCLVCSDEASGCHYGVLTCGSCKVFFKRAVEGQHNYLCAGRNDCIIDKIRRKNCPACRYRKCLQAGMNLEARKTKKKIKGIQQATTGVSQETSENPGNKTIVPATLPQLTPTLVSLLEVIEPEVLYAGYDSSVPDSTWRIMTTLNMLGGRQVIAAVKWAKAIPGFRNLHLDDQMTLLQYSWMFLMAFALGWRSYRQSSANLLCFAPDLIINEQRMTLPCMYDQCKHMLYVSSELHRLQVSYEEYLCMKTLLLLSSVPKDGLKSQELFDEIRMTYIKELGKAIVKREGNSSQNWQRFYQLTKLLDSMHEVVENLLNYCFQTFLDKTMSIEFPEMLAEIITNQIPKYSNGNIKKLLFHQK

`c1ccc(P(c2ccccc2)c2ccccc2)cc1`: the Potency entry in assay [1], in [2], in assay [3], in assay [4], in assay [17] and in assay [18] was “inactive” in each case. The outcome in assay [5], in assay [6], in assay [7], in assay [8], in assay [9] and in assay [10] was inactive. In addition, the compound was called inactive in assay [11], in assay [12], in assay [13], in assay [14], in assay [15] and in assay [16].

Regarding `c1nc[nH]n1`, the Potency entry in assay [1], in assay [2], in assay [3], in assay [4], in assay [19] and in assay [17] was “inactive” in each case. Moreover, in assay [18], the Potency entry is “inactive”. Moreover, the outcome in [5], in assay [7], in [8], in [9], in [10] and in [11] was inactive. Besides, the compound was called inactive in assay [12], in [13], in assay [14], in assay [15] and in assay [16].

Consider `CCCCNC(=O)n1c(NC(=O)OC)nc2ccccc21`, for which the Potency entry in [1], in [2], in assay [3], in assay [4], in [19] and in assay [17] was “inactive” in each case. Moreover, the Potency result in assay [18] was “inactive”. Besides, the result in [7], in [8], in assay [9], in [10], in assay [11] and in [12] was inactive. The outcome in assay [13], in [14] and in assay [16] was inactive.

For `CC(C)(OOC(C)(C)c1ccccc1)c1ccccc1`, the Potency entry in [1], in [2], in assay [3], in [4], in assay [17] and in assay [18] was “inactive” throughout. Besides, the Potency in [19] is 60.3 µM (active). The result in assay [6], in [7], in [8], in assay [9], in assay [10] and in [11] was inactive. Besides, the call in [12], in assay [13], in assay [14] and in assay [16] was inactive.

Consider `CCCCCCCCCCCOC(=O)c1ccccc1C(=O)OCCCCCCCCCCC`, for which the Potency entry in assay [1], in assay [2], in [3], in assay [4], in [19] and in assay [17] was “inactive” each time. In addition, in assay [18], the Potency result is “inactive”. For the same compound, the result in assay [5], in assay [6], in [7], in assay [8], in assay [9] and in [10] was inactive. The compound was called inactive in [11], in assay [13], in assay [14], in assay [15] and in [16].

Regarding `C1=Cc2cccc3cccc1c23`, the Potency result in [1], in assay [2], in [3], in assay [4], in assay [17] and in assay [18] was “inactive” throughout. For the same compound, the call in [5], in assay [6], in assay [7], in assay [8], in assay [9] and in assay [10] was inactive. Also, the result in assay [11], in assay [13], in assay [14] and in assay [16] was inactive.

`CCC(CC)Nc1c([N+](=O)[O-])cc(C)c(C)c1[N+](=O)[O-]`: the Potency entry in assay [1], in assay [2], in assay [3], in assay [17] and in assay [18] was “inactive” throughout. Also, the Potency in assay [19] was 49.2 µM (active). Further, the call in assay [5], in assay [7], in assay [8], in [9], in [10] and in assay [11] was inactive. Also, the compound was called inactive in assay [12], in assay [13], in assay [14], in [15] and in [16].
